Reference: PubChem BioAssay AID1159580 (chemical genetic matrix, 2015)
Several values for one entry are separate records, joined by “and”; a condition that tells them apart may be missing. Identical values can stand only once. The campaign covered roughly 5,500 compounds. About 2,000 (36%) were called active. Not shown: some 18% with an inconclusive outcome. No stated cut-off is given here; in the data, active means normalized growth mostly below about 0.91 (no sharp cut-off); inconclusive means no clear call, values can overlap the other calls; inactive means mostly above about 0.92. The list shows a part of the results.

Assay: chemical genetic growth profiling, strain panel (AID 1159580);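 further: tested at 20 µM; growth read once vehicle control cultures reached saturation at 30 °C; 1 = growth at the plate median or of vehicle wells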
Settings: S. cerevisiae deletion strains, growth OD

Measured: normalized growth

COc1ccc([C@@H]2CC(=O)c3c(O)cc(O[C@@H]4O[C@H](CO[C@H]5O[C@@H](C)[C@H](O)[C@@H](O)[C@H]5O)[C@@H](O)[C@H](O)[C@H]4O)cc3O2)cc1O
inactive: locus YAL013W, strain DEP1, stronger effect = lower value 0.995 | locus YAL021C, strain ccr4, stronger effect = lower value 1.01 | locus YAL026C, strain drs2, stronger effect = lower value 0.98 | locus YAL030W, strain snc1, stronger effect = lower value 0.993 | locus YBL061C, strain skt5, stronger effect = lower value 0.969 | locus YBR009C, strain hhf1, stronger effect = lower value 0.937 | locus YBR021W, strain FUR4, stronger effect = lower value 0.988 | locus YBR023C, strain chs3, stronger effect = lower value 0.993 | locus YBR171W, strain sec66, stronger effect = lower value 0.976 | locus YBR229C, strain ROT2, stronger effect = lower value 0.993 | locus YBR231C, strain swc5, stronger effect = lower value 0.987 | locus YBR279W, strain paf1, stronger effect = lower value 0.986 | locus YCL011C, strain gbp2, stronger effect = lower value 0.975 | locus YCL016C, strain dcc1, stronger effect = lower value 0.995 | locus YCL029C, strain bik1, stronger effect = lower value 0.971 | locus YCL061C, strain MRC1, stronger effect = lower value 0.977 | locus YCL069W, strain vba3, stronger effect = lower value 0.988 | locus YCR088W, strain abp1, stronger effect = lower value 0.989 | locus YDL005C, strain med2, stronger effect = lower value 0.98 | locus YDL035C, strain GPR1, stronger effect = lower value 0.991 | locus YDL040C, strain nat1, stronger effect = lower value 0.993 | locus YDL074C, strain BRE1, stronger effect = lower value 0.984 | locus YDL101C, strain DUN1, stronger effect = lower value 0.994 | locus YDL185W, strain tfp1, stronger effect = lower value 0.98 | locus YDL192W, strain arf1, stronger effect = lower value 0.993 | locus YDR001C, strain nth1, stronger effect = lower value 0.99 | locus YDR069C, strain doa4, stronger effect = lower value 0.985 | locus YDR101C, strain arx1, stronger effect = lower value 0.968 | locus YDR137W, strain rgp1, stronger effect = lower value 1.04 | locus YDR159W, strain sac3, stronger effect = lower value 0.977 | locus YDR162C, strain NBP2, stronger effect = lower value 1.01 | locus YDR195W, strain ref2 0.932 | locus YDR297W, strain sur2, stronger effect = lower value 0.98 | locus YDR318W, strain mcm21, stronger effect = lower value 0.994 | locus YDR334W, strain swr1, stronger effect = lower value 0.998 | locus YDR335W, strain msn5, stronger effect = lower value 0.982 | locus YDR388W, stronger effect = lower value 0.977 | locus YDR392W, strain spt3, stronger effect = lower value 0.907 | locus YDR502C, strain sam2, stronger effect = lower value 0.981 | locus YEL003W, strain gim4, stronger effect = lower value 0.982 | locus YEL037C, strain rad23, stronger effect = lower value 0.991 | locus YEL061C, strain CIN8 (second series), stronger effect = lower value 0.981 | locus YEL061C, strain CIN8, stronger effect = lower value 1 | locus YER015W, strain faa2, stronger effect = lower value 0.979 | locus YER016W, strain bim1, stronger effect = lower value 0.995 | locus YER110C, stronger effect = lower value 0.973 | locus YER111C, strain swi4, stronger effect = lower value 0.97 | locus YER155C, strain BEM2 (second series), stronger effect = lower value 0.987 | locus YER155C, strain BEM2, stronger effect = lower value 0.988 | locus YER167W, strain BCK2, stronger effect = lower value 0.991 | locus YFR010W, strain ubp6, stronger effect = lower value 0.976 | locus YGL078C, strain dbp3, stronger effect = lower value 0.967 | locus YGL086W, strain mad1, stronger effect = lower value 0.979 | locus YGL167C, strain pmr1, stronger effect = lower value 0.965 | locus YGL173C, strain kem1, stronger effect = lower value 0.968 | locus YGL227W, strain vid30, stronger effect = lower value 0.973 | locus YGL240W, strain doc1, stronger effect = lower value 0.98 | locus YGL248W, strain PDE1, stronger effect = lower value 1 | locus YGL253W, strain hxk2, stronger effect = lower value 0.999 | locus YGR135W, strain pre9, stronger effect = lower value 0.998 | locus YGR229C, strain SMI1, stronger effect = lower value 1 | locus YGR252W, strain gcn5, stronger effect = lower value 1.06 | locus YHR013C, strain ard1, stronger effect = lower value 0.922 | locus YHR027C, strain rpn1, stronger effect = lower value 0.99 | locus YHR030C, strain SLT2, stronger effect = lower value 0.997 and 1.05 | locus YHR079C, strain IRE1 (second series), stronger effect = lower value 0.983 | locus YHR079C, strain IRE1, stronger effect = lower value 1.03 | locus YHR094C, strain hxt1, stronger effect = lower value 0.975 | locus YHR129C, strain ARP1, stronger effect = lower value 1 | locus YHR142W, strain chs7, stronger effect = lower value 1.01 | locus YHR200W, strain rpn10, stronger effect = lower value 1 | locus YIL066C, strain RNR3, stronger effect = lower value 1 | locus YIL073C, strain SPO22, stronger effect = lower value 1 | locus YIL125W, strain kgd1, stronger effect = lower value 0.978 | locus YIR030C, strain dcg1, stronger effect = lower value 0.976 | locus YJL092W, strain hpr5, stronger effect = lower value 0.986 | locus YJL095W, strain BCK1 (second series), stronger effect = lower value 0.993 | locus YJL095W, strain BCK1, stronger effect = lower value 1.05 and 1.02 | locus YJL115W, strain asf1, stronger effect = lower value 0.993 | locus YJL129C, strain trk1, stronger effect = lower value 1.01 | locus YJL134W, strain LCB3, stronger effect = lower value 0.994 | locus YJL154C, strain vps35, stronger effect = lower value 0.998 | locus YJL164C, strain tpk1, stronger effect = lower value 1.01 | locus YJL166W, strain qcr8, stronger effect = lower value 0.992 | locus YJL168C, strain set2, stronger effect = lower value 0.984 | locus YJL187C, strain SWE1 (second series), stronger effect = lower value 1.02 | locus YJL187C, strain SWE1, stronger effect = lower value 0.991 | locus YJR043C, strain POL32, stronger effect = lower value 1.01 | locus YJR066W, strain TOR1, stronger effect = lower value 0.987 | locus YJR075W, strain HOC1, stronger effect = lower value 1 | locus YKL009W, strain mrt4, stronger effect = lower value 1.01 | locus YKL068W, stronger effect = lower value 0.984 | locus YKL085W, strain MDH1 (second series), stronger effect = lower value 0.996 | locus YKL085W, strain MDH1, stronger effect = lower value 0.996 | locus YKL160W, strain elf1, stronger effect = lower value 1.02 | locus YKL190W, strain CNB1, stronger effect = lower value 1.01 | locus YKR001C, strain vps1, stronger effect = lower value 0.948 | locus YKR026C, strain gcn3, stronger effect = lower value 0.979 | locus YKR091W, strain srl3, stronger effect = lower value 0.981 | locus YLL001W, strain dnm1, stronger effect = lower value 1.01 | locus YLL026W, stronger effect = lower value 0.999 | locus YLL041C, strain sdh2, stronger effect = lower value 0.999 | locus YLR027C, strain aat2, stronger effect = lower value 0.998 | locus YLR039C, strain RIC1, stronger effect = lower value 1.04 | locus YLR058C, strain SHM2, stronger effect = lower value 1 | locus YLR102C, strain apc9, stronger effect = lower value 0.977 | locus YLR113W, strain HOG1, stronger effect = lower value 1.05 | locus YLR221C, strain rsa3, stronger effect = lower value 0.999 | locus YLR258W, strain gsy2, stronger effect = lower value 0.988 | locus YLR262C, strain YPT6 (second series), stronger effect = lower value 1 | locus YLR262C, strain YPT6, stronger effect = lower value 1.02 | locus YLR268W, strain sec22, stronger effect = lower value 0.959 | locus YLR320W, strain mms22, stronger effect = lower value 0.97 | locus YLR330W, strain CHS5, stronger effect = lower value 0.996 | locus YLR342W, strain FKS1 (second series), stronger effect = lower value 1.03 | locus YLR342W, strain FKS1, stronger effect = lower value 0.954 | locus YLR357W, strain rsc2, stronger effect = lower value 0.97 | locus YLR370C, strain arc18, stronger effect = lower value 0.991 | locus YLR371W, strain rom2, stronger effect = lower value 0.971 | locus YLR384C, strain iki3, stronger effect = lower value 0.976 | locus YLR418C, strain cdc73, stronger effect = lower value 1 | locus YML016C, strain PPZ1, stronger effect = lower value 0.995 | locus YML032C, strain rad52, stronger effect = lower value 1 | locus YML120C, strain ndi1, stronger effect = lower value 1.01 | locus YML124C, strain tub3, stronger effect = lower value 0.986 | locus YMR058W, strain fet3, stronger effect = lower value 0.985 | locus YMR078C, strain ctf18, stronger effect = lower value 0.969 | locus YMR125W, strain sto1, stronger effect = lower value 0.972 | locus YMR129W, stronger effect = lower value 0.989 | locus YMR205C, strain PFK2, stronger effect = lower value 0.936 | locus YMR223W, strain ubp8, stronger effect = lower value 0.992 | locus YMR231W, strain pep5, stronger effect = lower value 0.969 | locus YMR307W, strain GAS1, stronger effect = lower value 1.06 | locus YNL067W, strain RPL9B, stronger effect = lower value 1.01 | locus YNL071W, strain lat1, stronger effect = lower value 0.984 | locus YNL183C, strain NPR1, stronger effect = lower value 0.996 | locus YNL209W, strain ssb2, stronger effect = lower value 0.978 | locus YNL233W, strain BNI4, stronger effect = lower value 1 | locus YNL248C, strain rpa49, stronger effect = lower value 1.04 | locus YNL250W, strain rad50, stronger effect = lower value 0.978 | locus YNL271C, strain bni1, stronger effect = lower value 1 | locus YNL298W, strain CLA4, stronger effect = lower value 0.972 | locus YNL307C, strain MCK1, stronger effect = lower value 0.97 | locus YNL322C, strain KRE1 (second series), stronger effect = lower value 0.987 | locus YNL322C, strain KRE1, stronger effect = lower value 1 | locus YNR049C, strain mso1, stronger effect = lower value 0.993 | locus YNR052C, strain pop2, stronger effect = lower value 0.986 | locus YOL006C, strain TOP1, stronger effect = lower value 0.962 | locus YOL012C, strain htz1 1.06 | locus YOL147C, strain pex11, stronger effect = lower value 0.983 | locus YOR001W, strain rrp6, stronger effect = lower value 1.03 | locus YOR061W, strain CKA2, stronger effect = lower value 0.977 | locus YOR069W, strain VPS5, stronger effect = lower value 0.992 | locus YOR070C, strain gyp1, stronger effect = lower value 1.01 | locus YOR080W, strain dia2, stronger effect = lower value 0.974 | locus YOR083W, strain WHI5, stronger effect = lower value 1.02 | locus YOR106W, strain vam3, stronger effect = lower value 1.02 | locus YOR136W, strain idh2, stronger effect = lower value 0.981 | locus YOR144C, strain elg1, stronger effect = lower value 0.987 | locus YOR184W, strain ser1, stronger effect = lower value 0.994 | locus YOR231W, strain MKK1, stronger effect = lower value 1.06 | locus YOR265W, strain rbl2, stronger effect = lower value 1 | locus YOR270C, strain vph1, stronger effect = lower value 0.989 | locus YOR290C, strain snf2, stronger effect = lower value 0.922 | locus YOR316C, strain cot1, stronger effect = lower value 0.994 | locus YPL051W, strain arl3, stronger effect = lower value 1.03 | locus YPL078C, strain atp4, stronger effect = lower value 1.01 | locus YPL106C, strain sse1, stronger effect = lower value 0.976 | locus YPL240C, strain hsp82, stronger effect = lower value 0.966 | locus YPL256C, strain CLN2, stronger effect = lower value 1.04 | locus YPR119W, strain clb2, stronger effect = lower value 0.98 | locus YPR141C, strain kar3, stronger effect = lower value 0.98 | locus YPR163C, strain tif3, stronger effect = lower value 0.984 | locus YPR167C, strain met16, stronger effect = lower value 0.972 | strain wtn01, stronger effect = lower value 0.971
